13 compounds from PubChem BioAssay (NCI) can be followed below.

Each structure is given as a SMILES string. This is part of a sample that, as a whole, favours compounds with a hit. Of some 83,000 tested, about 20% had one in any assay.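 Plates (96-well) were seeded with cells, treated with compound at one concentration, and incubated for 48 hours before percent growth was determined.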 Unmarked numbers belong to inactive results. Calls of active or inactive are those of the source. Rule for the calls: active = growth percent below 10; inactive = the rest.

The assay relates to MDA-MB-231 breast. In words: NCI-60 one-dose screen, 48 h (100 = growth as untreated, 0 = no growth, -100 = all killed). The settings on record: 10 µM unless noted.
Take `N/C(=N\C(N)=N\c1nc2ccccc2s1)c1ccnc(Cl)c1`: the growth is 49.7%.

As to `COc1ccc(NS(=O)(=O)N2CCCCC2)cc1`, the growth is 91.5%. `C=C1CCC2C(C)(COC(=O)CC)C(OC(=O)CC)CCC2(C)C1C/C=C1/C(=O)OCC1OC(=O)CC` (stereo not drawn): the growth was -29.6% (active). Turning to `Cc1[nH]ccc2cc3nc4ccccc4c3cc12`, the growth is 26.3%. To `CC(C)=CCCC(C)c1ccc(C)c2c1OCN(CC1CCNCC1)C2` (stereo not drawn) belongs 68.8%; to `COc1ccc2c(c1)sc1nc(-c3ccc(N(C)C)cc3)cn12`, 122%. For `COc1cc(/C=C/C(=O)C(C(=O)/C=C/c2ccc(OC(=O)CCNc3nnc(C)s3)c(OC)c2)C(=O)CCNc2nnc(C)s2)ccc1OC(=O)CCNc1nnc(C)s1`, the growth was -4.77% (active). With `O=C(O)c1ccc2cccnc2c1O`, the growth was 11.4%. For the compound `CC[C@@H](c1ccc(O)c(O)c1)[C@@H](CC)c1ccc(O)c(O)c1`, the growth was 89.7%. As to `Cc1ccc(NC(=O)c2sc3nc4c(cc3c2N)C(=O)CCC4)cc1`, the growth is 78%. To `CCOC(=O)/C=C1/SC(=Nc2ccc(C#N)cc2)N(Cc2ccco2)C1=O` belongs 57%. Turning to `COP(=O)(OC)C(c1ccc(O)cc1)(c1ccc(O)cc1)c1ccc(O)cc1`, the growth was 93.7%. Regarding `COc1ccccc1-n1c(-c2ccc(O)cc2C)cn2c3c(=O)[nH]c(=O)n(C)c3nc12`, the growth was 65%.
